# This is a sample that favours compounds with a hit; in the whole collection about 2.3% have one here.
# M1 ag – human M1 muscarinic receptor agonists, primary screen, Fluo-8 calcium fluorescence, CHO-K1 cells, HTS | CHO-K1 hM1, agonist mode; 0% DMSO, 100% acetylcholine EC100 | Muscarinic acetylcholine receptor M1 (Homo sapiens), P11229 | activation, % at 3 µM | actives 0.33% (n = 360,000);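 active means activation above the run's mean compound activation plus 3 SD, cut at about 16% in these data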;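 further: peak over basal fluorescence ratio within a 140 s kinetic read after compound addition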
# Target sequence (P11229 whole entry, looked up): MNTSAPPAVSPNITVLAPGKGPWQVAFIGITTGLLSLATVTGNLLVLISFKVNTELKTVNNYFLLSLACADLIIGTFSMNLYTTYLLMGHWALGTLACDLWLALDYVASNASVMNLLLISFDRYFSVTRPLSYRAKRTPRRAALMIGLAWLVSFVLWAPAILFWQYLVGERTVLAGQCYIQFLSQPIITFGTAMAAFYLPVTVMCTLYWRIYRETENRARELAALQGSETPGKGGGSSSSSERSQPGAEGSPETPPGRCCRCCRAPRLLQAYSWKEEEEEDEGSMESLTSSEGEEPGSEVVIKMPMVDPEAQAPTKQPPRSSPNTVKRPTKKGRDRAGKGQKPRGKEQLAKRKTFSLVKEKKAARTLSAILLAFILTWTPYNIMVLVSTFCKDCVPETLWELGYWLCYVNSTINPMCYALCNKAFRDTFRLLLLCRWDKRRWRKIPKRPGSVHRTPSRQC
# CHRM1 PAM – human M1 muscarinic receptor positive allosteric modulators, primary screen, CHO-K1 cells, Fluo-8 calcium fluorescence, 1536-well. Muscarinic acetylcholine receptor M1 (Homo sapiens), P11229. CHO-K1 hM1, ACh EC20; 0% = ACh EC20, 100% = maximal ACh. activation, % at 3 µM. actives 0.088% (n = 360,000). AID 588819, 2011; in the data active means activation above about 19%, passing the limit was not always enough
# CHO-K1 Ca PAM – nonselective calcium activators in parental CHO-K1 cells, primary screen, counter-screen for M1 PAM project, cell-based, Fluo-8 calcium fluorescence, full deck, 1536-well; ATP EC20; 0% at ATP EC20, 100% at ATP max; activation, % at 3 µM; actives 0.02% (n = 360,000); AID 602247, 2012;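 active means activation above the run cutoff, the mean activation of all test compounds plus 3 SD, cut at about 40% in these data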;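 further: peak over basal fluorescence ratio in a 140 s read after ATP addition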
# CHO-K1 Ca ag – counter-screen for M1 agonists: effect in parental CHO-K1 cells. actives 0.48% (n = 360,000). Fluo-8 calcium fluorescence; scaled to maximal ATP response, vehicle zero. AID 602248, 2012. activation, % at 3 µM; in the data active means activation above about 15%;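 further: untransfected CHO-K1 host cells lacking M1 receptor as counterscreen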
# M1 antag – human M1 muscarinic receptor antagonists, primary screen, CHO-K1 cells, Fluo-8 calcium fluorescence, 1536-well; Muscarinic acetylcholine receptor M1 (Homo sapiens), P11229; CHO-K1 hM1, ACh EC80 antagonist; inhibition, % at 3 µM; actives 1.3% (n = 360,000);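 active means percent inhibition above its own plate's cutoff, namely the mean of that plate's compound wells plus 3 SD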;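 further: peak over basal fluorescence ratio during 140 s after agonist addition; 0% = ACh EC80 plus DMSO and 100% = DMSO alone without agonist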
# CHO-K1 Ca antag – nonselective inhibitor or artifact in parental CHO-K1 cells | inhibition, % at 3 µM | actives 0.6% (n = 360,000) | ATP-induced calcium, Fluo-8 fluorescence;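 active means inhibition above a per-plate cutoff, the plate's mean sample inhibition plus 3 SD, cut at about 24% in these data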;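 further: 0% = DMSO plus EC80 ATP and 100% = DMSO alone without ATP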
# Numbers without * were called inactive; / = no result given.
SMILES,M1 ag,CHRM1 PAM,CHO-K1 Ca PAM,CHO-K1 Ca ag,M1 antag,CHO-K1 Ca antag
CC(C)CNC(=O)c1cccc(NC(=O)C(C)Oc2ccccc2)c1 (stereo unspecified),-3.5,-4.1,-1.9,0.6,-4.7,-5.2
CCCCCCC(=O)NNC(=O)CC(=O)Nc1ccccc1C(=O)O,1.0,16.5,-0.2,0.2,-9.6,-5.1
Nc1c(Cl)ncnc1N/N=C/c1cccc(O)c1,-4.7,2.6,13.5,0.3,-6.8,-5.3
COc1ccc(NS(=O)(=O)c2cccc(C(=O)N3CCN(C/C=C/c4ccccc4)CC3)c2)cc1,-0.9,-19.2,5.2,10.4,11.8,-7.1
O=Cc1ccccc1OCCOc1ccccc1C=O,-14.2,-34.1,-4.0,6.5,82.3*,4.3
COCCn1c(SCC(=O)NC2CCCCC2)nnc1-c1ccncc1,1.1,14.2,1.8,0.6,-2.0,-4.9
CCOC(=O)CC1CCCCN1C(=O)c1cc(COc2cccc3cnccc23)on1 (stereo unspecified),6.3,-20.3,-29.1,19.7*,72.0*,44.9*
Cc1ccc(C(=O)NCc2ccc3c(c2)OCO3)cc1Cl,-3.5,-2.8,-18.7,0.1,15.5,24.4*
COCc1c(C(=O)OCC(=O)N(C)C2CCS(=O)(=O)C2)oc2ccccc12 (stereo unspecified),-8.8,-19.1,-1.1,0.1,35.7*,-6.2
Cc1ccccc1NC(=O)C(C)OC(=O)C1CCCO1 (stereo unspecified),-1.2,5.3,14.7,0.2,-13.3,-10.4
Cc1[nH]c(=O)c(C(=O)/C=C/c2ccccc2F)c2c1CCCC2,-4.9,-0.4,-1.9,0.8,7.7,4.5
CCc1ccc(C(=O)NNC(=S)Nc2ccc(S(N)(=O)=O)cc2)s1,-5.7,8.1,12.1,0.7,2.2,-6.3
CCCCOC(=O)c1ccc(O)cc1,-6.5,-3.0,-6.0,-0.3,9.0,-3.4
C=CCn1c2ccccc2c2nnc(SCN3C(=O)c4ccccc4C3=O)nc21,-0.4,-21.9,13.9,6.2,46.4*,4.9
COC(=O)c1sc(NC(=O)c2cccc([N+](=O)[O-])c2)c(C(N)=O)c1C,-3.8,3.8,12.4,0.1,0.6,-6.4
NC(=O)CC(NSc1ccccc1[N+](=O)[O-])C(=O)O (stereo unspecified),-2.9,7.8,22.8,1.0,-10.4,-3.7
COC(=O)c1c(NC(=O)c2cccc([N+](=O)[O-])c2)sc(C(N)=O)c1C,-4.2,-6.3,-9.6,-0.7,9.0,28.6*
Cc1ccc(C(=O)Nc2ccccc2N2CCN(C(=O)C(C)C)CC2)cc1C,-0.6,-0.8,-27.3,1.3,11.4,29.0*
O=c1[nH]c(C2CCN(S(=O)(=O)c3cccc([N+](=O)[O-])c3)CC2)nc2c1nnn2Cc1ccccc1,-1.0,10.0,1.6,5.6,-4.3,0.3
C[C@H](NC(=O)c1nc[nH]c1C(=O)NCC(=O)OCc1ccccc1)C(=O)OCc1ccccc1,-2.7,-11.4,0.1,6.9,32.1,1.5
O=C(NCc1nc2ccccc2[nH]1)c1ccc(Cl)c(S(=O)(=O)N2CCCC2)c1,-4.0,1.5,-6.3,0.6,0.1,-3.5
CN(C)S(=O)(=O)c1ccc(-c2csc(N/N=C/c3ccco3)n2)cc1,6.2,-16.1,-20.9,14.8,50.7*,13.2
Cc1ccc(N/C(N)=N/c2nc(C)cc(N3CCCCC3)n2)c(C)c1,-10.3,-31.7,3.6,10.5,33.7*,25.2*
CN(C)CC(O)COC(c1ccc(Cl)cc1)c1ccc(Cl)cc1 (stereo unspecified),-6.1,-21.1,15.4,5.4,40.9*,-11.6
Cn1c2c(sc1=O)CCC2,-1.4,7.3,-2.0,0.1,-17.8,-6.3
SMILES,M1 ag,CHRM1 PAM,CHO-K1 Ca PAM,CHO-K1 Ca ag,M1 antag,CHO-K1 Ca antag
O=C(Nc1ccc(S(=O)(=O)N2CCCCC2)cc1)c1ccc(CN2CCc3ccccc3C2)cc1,-3.6,-11.6,-4.0,0.2,26.6,33.2*
Cc1cccc(C2N=C(N)Nc3nc4ccccc4n32)c1 (stereo unspecified),-8.6,-2.1,-6.2,0.4,-0.2,-3.5
CO/N=C/c1ccc(Sc2ccccc2N)c([N+](=O)[O-])c1,-5.5,-3.7,6.5,-0.1,-9.2,-1.6
CC(/C=N/NC(=O)Cn1cnc2ccccc21)=C\c1ccccc1,-5.5,1.6,-9.1,0.4,-1.3,27.3*
C[C@H](CO)N1C[C@H](C)[C@@H](CN(C)S(=O)(=O)c2cn(C)cn2)Oc2ccc(NC(=O)Nc3ccccc3)cc2C1=O,-5.3,5.0,0.5,-0.1,-1.8,-6.9
CCC1c2ccc(C)n2CCN1C(=O)Nc1ccc(F)cc1 (stereo unspecified),-3.5,-2.5,-7.0,6.9,5.9,26.2*
Cc1cc(Nc2ccccc2)nc(NCc2ccccc2)n1,-1.7,-13.1,2.1,9.9,13.4,27.1*
Cc1cc(C)nc(NC(=NCCc2c[nH]c3ccccc23)NC(=O)c2ccco2)n1,0.9,-4.5,17.4,4.2,29.2*,-3.0
Cc1cccc(C)c1C(=NCCN(C)C)c1ccccc1,-6.4,-24.1,24.6,1.1,75.0*,-13.7
CCCCn1nnnc1C(c1cc2ccccc2o1)N1CCN(c2ncccc2C#N)CC1 (stereo unspecified),/,/,3.5,1.1,/,-5.5
O=C1Nc2ccccc2/C1=C/c1ccccc1Cl,-4.0,2.0,-12.6,1.1,-11.0,-16.6
COc1ccc(NC(=O)C2Cc3c(-c4cccc(F)c4)ccnc3O2)cc1OC (stereo unspecified),8.5,-3.2,6.3,8.5,5.1,12.3
CNS(=O)(=O)c1cccc(C(=O)NCC(c2cccs2)N(C)C)c1 (stereo unspecified),-5.2,-2.3,20.2,0.5,-3.2,-8.8
O=Nc1c(O)n(Cc2ccc(Cl)c(Cl)c2)c2ccccc12,19.4*,24.5*,21.4,0.8,-23.4,-10.2
CCOc1ccccc1NC(=O)CC1(CC(=O)N2CCOCC2)CCCC1,-0.6,9.4,-12.9,0.8,-15.7,-6.8
CCn1nnnc1NCc1ccc(N2CCCC2)cc1,-4.7,-22.3,14.4,0.4,89.4*,-13.7
CC(Sc1ccc(Cl)cc1)C(=O)Nc1ccc(S(=O)(=O)N2CCOCC2)cc1 (stereo unspecified),22.4*,9.8,19.3,10.8,-0.8,-16.8
